# In the supplement of paper PMC6555819:
# Key:
# Assay in all cases: PBM binding z-score (relative to random genomic background probes); higher = stronger binding; sequences stand for … in GC…GCGATTGACAGCGTAGAATGAAGG
# [1] = test system: PPARg:RXRa DBDmut IVT, anti-RXR (DBD mutation: RXRa K156A/R161A, NR concentration 270 nM, RXRa partner concentration 90 nM)
# Summary of the method: (§1)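 Scanned fluorescence from custom Agilent 4×180K protein-binding microarrays was regression-normalized. Binding z-scores use random background probes as reference. Ligand-free nuclear receptor dimers were incubated on the arrays for 1 h and detected with antibodies against each partner (one per run).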
# [2] = test system: PPARg:RXRa IVT, anti-PPARg (NR concentration 270 nM, RXRa partner concentration 90 nM)
# Summary of the method: as §1
# [3] = test system: PPARg DBDmut:RXRa IVT, anti-PPARg (DBD mutation: PPARg1 K132A/R137A, NR concentration 270 nM, RXRa partner concentration 90 nM)
# Summary of the method: as §1
# [4] = test system: PPARg DBDmut IVT, anti-PPARg (DBD mutation: PPARg1 K132A/R137A, NR concentration 270 nM)
# Summary of the method: as §1
# [5] = test system: PPARg homodimer (NR concentration 180 nM)
# Summary of the method: as §1
# [6] = test system: PXR:RXRa (NR concentration 270 nM, RXRa partner concentration 90 nM)
# Summary of the method: as §1
# [7] = test system: PXR homodimer (NR concentration 270 nM)
# Summary of the method: as §1
# [8] = test system: RARa:RXR (NR concentration 270 nM, RXRa partner concentration 90 nM)
# Summary of the method: as §1
# [9] = test system: RARa homodimer (NR concentration 270 nM)
# Summary of the method: as §1
# [10] = test system: RARb:RXRa (NR concentration 270 nM, RXRa partner concentration 90 nM)
# Summary of the method: as §1
Sequence,PBM binding z-score [1],PBM binding z-score [2],PBM binding z-score [3],PBM binding z-score [4],PBM binding z-score [5],PBM binding z-score [6],PBM binding z-score [7],PBM binding z-score [8],PBM binding z-score [9],PBM binding z-score [10]
AATACCGGGTCATCGTAGGCCAGAGTACGCACAG,2.9,4.61,2.58,2.08,2.01,4.56,0.459,4.53,0.886,3.67
CCGAGTAGGTTATGGGGCATTCATGCAACGGTGA,3.37,3.49,-0.836,0.00847,0.908,0.114,-0.204,0.175,0.24,0.981
CCTAGCAGGCCAATCTGAGTCACTCAAGGCTTGA,1.42,0.0725,-1.14,-1.49,0.0523,-0.832,-0.519,-0.853,-0.569,-0.0528
CCTAGCAGGCCAGGCTCACTCAAGCATTTCGCTT,0.917,-0.38,-2.2,-2.12,-1.28,-0.919,-0.688,-1.09,-0.856,-0.239
TCTCGGAGGACACGAAGGTCAGGGCTTTCCAGAG,1.37,0.884,-0.402,-1.18,1.07,1.89,0.452,2.52,-0.205,3.48
ACTATTAGTTGAGACGAGGGCAACCGATAGGTTG,0.0589,0.536,0.785,0.574,0.059,1.64,0.413,0.859,0.982,1.24
CAAACTAGGTCCCAGAGGTCAAAGTCCGTGCGTA,4.19,4.68,1.03,0.477,2.64,5.55,2.66,5.68,1.33,3.8
GGTACAGGGTCAAGGCCAGAGTACGCGTATTGAT,1.42,3.96,0.368,0.441,2.35,3.98,0.674,4.77,0.889,4.63
CCTCGGAGGACAGAAGGTCCGAGCTGTCCGCTTT,-0.468,-1.02,-0.692,-1.96,-0.27,-0.746,-0.803,-0.601,-1.06,0.0749
ACAGACAGGTGATGAACGTAACTCAGGCTATCAT,-0.0291,0.144,0.839,0.504,-0.201,-0.104,0.276,-0.047,0.235,-0.0365
TGAATGAGCTTATAAGATCAGGGAACGTTGCAAA,-1.43,-0.528,0.471,0.179,-0.626,-0.456,-0.325,-0.125,-0.206,-1.12
TCTAGTTTGTCACGGAGGTCACACACGACGGGTA,1.88,3.07,0.895,1.64,2.96,4.44,1.91,4.55,1.86,3.54
TAGCCTAGGTCATGGGCCAGTAAACCACGCGAAC,1.71,3.46,0.0624,0.0351,1.25,1.83,-0.321,2.72,-0.171,3.98
ACAGACAGGTGATTAAGGTAACTCAGGCTATCAT,0.239,0.557,0.291,-0.545,0.126,0.164,0.294,1.23,0.587,0.35
TGTCAAAGTTCAAAGGTAACGTAGGTATCCACAC,0.105,4.5,1.01,1.42,2.88,5.78,3.36,6.75,1.57,5.06
TTACCAAGGTGAAGGACGTTGATCCCTCTGTAGA,1.55,2.11,0.655,-0.0196,0.106,0.213,-0.502,0.474,-0.478,1.26
TTTTGTAGATCAATAGAGGTTAAGAAAGTGCGCT,1.22,1.99,1.51,1.54,1.32,3.37,0.915,2.2,1.45,1.15
ATCTCTAGGTAACAGTTCAGTGAATCCCGAGGAT,3.65,3.42,1.56,1,0.452,0.487,0.757,0.576,0.915,1.01
TCTCGGAGGACACGAAGGTCAGAGTTTTCCAGAG,1.44,1.35,-0.952,-0.619,1.53,2,1.37,2.07,0.114,3.32
ACTATCAGTTGAGACGAGGGCAACCGATAGGTTG,-0.519,0.218,-0.42,-0.235,0.148,1.44,-0.0291,0.7,-0.128,0.903
AGAATGAGGTTATTAAGATCACGGAATTGCGGTC,3.48,3.23,1.05,1.25,1.1,1.55,1.01,1.86,0.114,1.43
GCGACTGGGGCAAAGCAGGTTCCCATAAGGTTGG,3.87,2.9,-1.3,-1.28,-0.328,-0.524,-0.517,-0.168,-1.06,0.44
ATCTCTAGGTAAAAGTTCAGTGGATCCCGAGGAT,2.25,3.58,1.28,1.66,1.32,2.05,1.71,1.76,1.18,2.41
AATGCAGGGTCATCGTAGGCCAGAGTACGCACAG,2.83,4.24,1.78,1.66,2.03,4.81,0.279,4.75,0.252,4.37
